From the supplement of paper PMC11732987, “Enantioselective OTUD7B fragment discovery through chemoproteomics screening and high-throughput optimisation” (Communications Chemistry, 2025)

Tests used:
Test in all cases: log2 ratio of Biotin-Ahx-Ub-VS probe labelling (fragment/DMSO); higher = less target engagement (more negative = stronger competition), active = hit call of the paper (q ≤ 0.05, log2 ratio ≤ -1)
Conditions in all cases: compound concentration: 200 uM; treatment time: 3 h
USP19 = target: T1, USP19 (UniProt O94966)
T1 sequence (whole entry): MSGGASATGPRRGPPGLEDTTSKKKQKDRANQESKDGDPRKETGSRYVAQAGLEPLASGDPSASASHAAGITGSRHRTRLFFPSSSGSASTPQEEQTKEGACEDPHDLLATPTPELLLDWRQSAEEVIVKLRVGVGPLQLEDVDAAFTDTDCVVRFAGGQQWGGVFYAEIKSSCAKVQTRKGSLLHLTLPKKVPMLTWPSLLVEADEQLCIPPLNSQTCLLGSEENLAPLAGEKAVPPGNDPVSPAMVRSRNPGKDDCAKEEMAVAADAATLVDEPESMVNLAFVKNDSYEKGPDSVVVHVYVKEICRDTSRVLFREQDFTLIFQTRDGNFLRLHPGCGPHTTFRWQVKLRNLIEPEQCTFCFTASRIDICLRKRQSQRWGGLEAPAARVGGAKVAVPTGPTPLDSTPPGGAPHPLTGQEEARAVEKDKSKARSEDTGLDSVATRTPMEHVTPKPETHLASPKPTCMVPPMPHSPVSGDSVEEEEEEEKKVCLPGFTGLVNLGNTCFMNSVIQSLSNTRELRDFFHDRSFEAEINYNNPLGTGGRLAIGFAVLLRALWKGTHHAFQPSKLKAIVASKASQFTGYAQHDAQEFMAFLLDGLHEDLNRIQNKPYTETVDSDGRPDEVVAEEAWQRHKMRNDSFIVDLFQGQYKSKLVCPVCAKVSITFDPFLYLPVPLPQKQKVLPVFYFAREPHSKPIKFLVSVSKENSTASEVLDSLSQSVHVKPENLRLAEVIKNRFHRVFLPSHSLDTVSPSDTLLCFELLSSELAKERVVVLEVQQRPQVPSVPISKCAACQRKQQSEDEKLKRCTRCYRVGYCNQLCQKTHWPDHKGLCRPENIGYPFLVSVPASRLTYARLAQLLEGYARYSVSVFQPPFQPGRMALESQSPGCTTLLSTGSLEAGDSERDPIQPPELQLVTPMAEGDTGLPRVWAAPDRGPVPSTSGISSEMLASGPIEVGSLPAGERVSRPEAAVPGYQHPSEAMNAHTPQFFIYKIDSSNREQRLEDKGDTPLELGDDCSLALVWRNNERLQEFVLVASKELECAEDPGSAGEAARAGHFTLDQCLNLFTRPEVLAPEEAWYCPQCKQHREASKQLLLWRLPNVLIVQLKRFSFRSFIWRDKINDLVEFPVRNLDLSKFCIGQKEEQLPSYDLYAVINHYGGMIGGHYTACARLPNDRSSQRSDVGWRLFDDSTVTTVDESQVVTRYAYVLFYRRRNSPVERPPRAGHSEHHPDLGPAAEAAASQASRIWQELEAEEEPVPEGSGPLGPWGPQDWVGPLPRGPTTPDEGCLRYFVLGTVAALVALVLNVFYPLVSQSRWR
Procedure, shortened: (§1)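 Labelling with Biotin-Ahx-Ub-VS (0.5 µM final, 1 h) followed a 3 h triplicate treatment of HEK293T lysate (495 µg per sample, Tris/CHAPS/IGEPAL buffer with protease inhibitors) with fragment at 200 µM or vehicle. Labelled DUBs were NeutrAvidin-enriched, digested with LysC and trypsin, and run by diaPASEF LC-MS/MS. The values, average log2 fragment/vehicle ratios by unpaired t-test, come from global-median-normalised Spectronaut label-free quantities. Proteins with ≥2 unique peptides were used.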

USP22 = target: T2, USP22 (UniProt Q9UPT9)
T2 sequence (whole entry): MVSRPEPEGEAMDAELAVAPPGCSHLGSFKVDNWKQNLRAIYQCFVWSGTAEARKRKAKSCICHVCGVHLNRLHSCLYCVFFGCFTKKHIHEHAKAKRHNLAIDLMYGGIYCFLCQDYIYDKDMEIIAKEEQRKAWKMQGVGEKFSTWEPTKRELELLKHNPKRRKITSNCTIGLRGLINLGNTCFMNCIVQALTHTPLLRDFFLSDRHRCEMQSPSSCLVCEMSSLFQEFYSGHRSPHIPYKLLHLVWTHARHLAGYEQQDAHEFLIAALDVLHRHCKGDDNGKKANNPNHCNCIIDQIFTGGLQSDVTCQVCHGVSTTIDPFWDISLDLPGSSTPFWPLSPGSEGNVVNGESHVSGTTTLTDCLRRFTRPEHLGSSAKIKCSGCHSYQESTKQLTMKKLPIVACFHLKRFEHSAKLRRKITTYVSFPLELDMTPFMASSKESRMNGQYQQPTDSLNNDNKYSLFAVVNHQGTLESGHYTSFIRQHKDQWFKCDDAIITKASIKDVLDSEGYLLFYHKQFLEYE
Procedure, shortened: as §1

USP24 = USP24 (UniProt Q9UPU5)
Chain of USP24 (Q9UPU5 whole entry): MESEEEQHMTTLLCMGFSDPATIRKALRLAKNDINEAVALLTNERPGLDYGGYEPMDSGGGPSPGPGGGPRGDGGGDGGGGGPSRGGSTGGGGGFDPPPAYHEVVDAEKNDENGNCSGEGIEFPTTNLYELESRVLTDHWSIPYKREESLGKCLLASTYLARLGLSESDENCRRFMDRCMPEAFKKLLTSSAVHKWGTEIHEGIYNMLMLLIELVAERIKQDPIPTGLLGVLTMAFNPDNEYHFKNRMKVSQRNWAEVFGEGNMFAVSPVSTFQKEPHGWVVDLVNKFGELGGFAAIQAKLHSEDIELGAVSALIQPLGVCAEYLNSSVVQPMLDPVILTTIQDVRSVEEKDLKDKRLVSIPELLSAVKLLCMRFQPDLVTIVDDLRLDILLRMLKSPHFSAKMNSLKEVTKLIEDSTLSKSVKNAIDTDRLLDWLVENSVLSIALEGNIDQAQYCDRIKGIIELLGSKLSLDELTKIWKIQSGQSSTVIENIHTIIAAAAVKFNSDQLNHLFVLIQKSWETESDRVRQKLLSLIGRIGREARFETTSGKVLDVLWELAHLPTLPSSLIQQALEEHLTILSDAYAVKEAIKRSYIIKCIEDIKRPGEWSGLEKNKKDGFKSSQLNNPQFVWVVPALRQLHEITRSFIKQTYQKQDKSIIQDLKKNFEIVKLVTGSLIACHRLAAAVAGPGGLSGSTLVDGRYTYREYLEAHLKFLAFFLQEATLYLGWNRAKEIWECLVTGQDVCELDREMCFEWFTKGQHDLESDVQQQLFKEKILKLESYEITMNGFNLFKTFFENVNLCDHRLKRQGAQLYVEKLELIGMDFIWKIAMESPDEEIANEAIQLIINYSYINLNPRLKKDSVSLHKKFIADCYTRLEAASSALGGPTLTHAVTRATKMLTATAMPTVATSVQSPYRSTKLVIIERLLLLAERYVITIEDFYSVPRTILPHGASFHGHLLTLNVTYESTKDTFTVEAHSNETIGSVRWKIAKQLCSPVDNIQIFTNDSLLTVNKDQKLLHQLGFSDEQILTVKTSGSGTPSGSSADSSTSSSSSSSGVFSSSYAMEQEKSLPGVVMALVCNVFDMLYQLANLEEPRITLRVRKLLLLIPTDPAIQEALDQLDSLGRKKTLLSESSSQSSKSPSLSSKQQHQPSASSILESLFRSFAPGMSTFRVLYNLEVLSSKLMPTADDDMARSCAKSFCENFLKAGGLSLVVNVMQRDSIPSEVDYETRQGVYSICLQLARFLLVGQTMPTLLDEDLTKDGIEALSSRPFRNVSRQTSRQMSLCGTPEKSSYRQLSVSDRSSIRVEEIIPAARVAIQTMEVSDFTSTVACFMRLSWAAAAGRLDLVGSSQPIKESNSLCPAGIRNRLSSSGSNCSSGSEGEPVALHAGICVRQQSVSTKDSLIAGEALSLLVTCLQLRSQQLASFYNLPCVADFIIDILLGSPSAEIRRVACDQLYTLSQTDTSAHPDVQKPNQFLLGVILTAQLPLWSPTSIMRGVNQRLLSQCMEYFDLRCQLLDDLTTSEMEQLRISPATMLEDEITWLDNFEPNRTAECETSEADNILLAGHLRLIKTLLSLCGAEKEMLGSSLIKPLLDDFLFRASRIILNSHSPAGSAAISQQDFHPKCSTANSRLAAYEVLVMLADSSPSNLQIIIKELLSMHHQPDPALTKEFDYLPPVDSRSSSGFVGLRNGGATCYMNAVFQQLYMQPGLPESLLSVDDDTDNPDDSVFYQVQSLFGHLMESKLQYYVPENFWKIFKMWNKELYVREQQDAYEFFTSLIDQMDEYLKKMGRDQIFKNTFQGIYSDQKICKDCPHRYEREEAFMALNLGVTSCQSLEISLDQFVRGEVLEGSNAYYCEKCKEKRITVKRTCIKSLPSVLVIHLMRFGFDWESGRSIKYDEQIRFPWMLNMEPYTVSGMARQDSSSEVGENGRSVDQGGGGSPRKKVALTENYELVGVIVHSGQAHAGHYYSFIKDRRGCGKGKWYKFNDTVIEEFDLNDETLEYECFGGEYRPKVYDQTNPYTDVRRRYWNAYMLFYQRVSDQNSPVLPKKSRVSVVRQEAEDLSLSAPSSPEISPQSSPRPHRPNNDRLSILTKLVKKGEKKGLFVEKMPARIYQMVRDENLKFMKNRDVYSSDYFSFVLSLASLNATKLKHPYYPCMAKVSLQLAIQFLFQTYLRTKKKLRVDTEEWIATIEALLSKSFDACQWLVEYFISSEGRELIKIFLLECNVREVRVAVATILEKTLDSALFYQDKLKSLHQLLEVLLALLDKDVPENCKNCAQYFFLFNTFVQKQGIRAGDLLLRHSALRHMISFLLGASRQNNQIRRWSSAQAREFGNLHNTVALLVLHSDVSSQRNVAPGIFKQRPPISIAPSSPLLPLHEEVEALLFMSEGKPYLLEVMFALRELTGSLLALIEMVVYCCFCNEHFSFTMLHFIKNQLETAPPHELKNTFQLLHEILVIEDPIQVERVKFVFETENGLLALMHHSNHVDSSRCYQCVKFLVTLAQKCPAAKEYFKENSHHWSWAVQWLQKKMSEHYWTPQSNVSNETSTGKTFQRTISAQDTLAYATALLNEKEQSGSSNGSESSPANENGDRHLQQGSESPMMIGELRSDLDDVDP
Procedure, shortened: as §1

USP25 = target: T3, USP25 (UniProt Q9UHP3)
T3 sequence (whole entry): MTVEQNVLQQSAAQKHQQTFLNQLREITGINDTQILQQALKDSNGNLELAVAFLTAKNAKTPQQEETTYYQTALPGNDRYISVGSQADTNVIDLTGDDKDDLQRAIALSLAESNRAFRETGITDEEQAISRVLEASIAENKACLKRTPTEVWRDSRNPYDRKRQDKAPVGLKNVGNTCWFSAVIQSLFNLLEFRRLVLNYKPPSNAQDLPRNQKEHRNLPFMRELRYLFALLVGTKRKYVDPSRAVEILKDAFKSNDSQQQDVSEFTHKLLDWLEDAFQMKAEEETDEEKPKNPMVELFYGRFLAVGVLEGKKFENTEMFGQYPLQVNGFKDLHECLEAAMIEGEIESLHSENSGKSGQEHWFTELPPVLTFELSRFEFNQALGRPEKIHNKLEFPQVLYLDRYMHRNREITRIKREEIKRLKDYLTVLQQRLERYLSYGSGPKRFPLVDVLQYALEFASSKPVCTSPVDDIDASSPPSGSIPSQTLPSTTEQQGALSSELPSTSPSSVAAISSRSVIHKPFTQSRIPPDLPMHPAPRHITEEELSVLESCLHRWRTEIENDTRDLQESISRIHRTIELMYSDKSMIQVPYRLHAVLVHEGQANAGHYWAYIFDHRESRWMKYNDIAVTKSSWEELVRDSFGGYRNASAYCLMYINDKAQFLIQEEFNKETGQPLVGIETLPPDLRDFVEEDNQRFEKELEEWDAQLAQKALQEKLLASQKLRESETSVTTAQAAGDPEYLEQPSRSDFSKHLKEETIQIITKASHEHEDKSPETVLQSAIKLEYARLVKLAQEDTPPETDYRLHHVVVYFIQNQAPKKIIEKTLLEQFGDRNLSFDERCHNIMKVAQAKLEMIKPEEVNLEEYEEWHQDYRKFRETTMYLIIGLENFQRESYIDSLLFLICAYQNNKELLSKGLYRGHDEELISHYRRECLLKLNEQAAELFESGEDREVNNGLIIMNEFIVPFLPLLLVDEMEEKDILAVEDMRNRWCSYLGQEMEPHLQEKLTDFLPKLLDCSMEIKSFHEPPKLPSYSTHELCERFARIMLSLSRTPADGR
Procedure, shortened: as §1

USP28 = target: T4, USP28 (UniProt Q96RU2)
T4 sequence (whole entry): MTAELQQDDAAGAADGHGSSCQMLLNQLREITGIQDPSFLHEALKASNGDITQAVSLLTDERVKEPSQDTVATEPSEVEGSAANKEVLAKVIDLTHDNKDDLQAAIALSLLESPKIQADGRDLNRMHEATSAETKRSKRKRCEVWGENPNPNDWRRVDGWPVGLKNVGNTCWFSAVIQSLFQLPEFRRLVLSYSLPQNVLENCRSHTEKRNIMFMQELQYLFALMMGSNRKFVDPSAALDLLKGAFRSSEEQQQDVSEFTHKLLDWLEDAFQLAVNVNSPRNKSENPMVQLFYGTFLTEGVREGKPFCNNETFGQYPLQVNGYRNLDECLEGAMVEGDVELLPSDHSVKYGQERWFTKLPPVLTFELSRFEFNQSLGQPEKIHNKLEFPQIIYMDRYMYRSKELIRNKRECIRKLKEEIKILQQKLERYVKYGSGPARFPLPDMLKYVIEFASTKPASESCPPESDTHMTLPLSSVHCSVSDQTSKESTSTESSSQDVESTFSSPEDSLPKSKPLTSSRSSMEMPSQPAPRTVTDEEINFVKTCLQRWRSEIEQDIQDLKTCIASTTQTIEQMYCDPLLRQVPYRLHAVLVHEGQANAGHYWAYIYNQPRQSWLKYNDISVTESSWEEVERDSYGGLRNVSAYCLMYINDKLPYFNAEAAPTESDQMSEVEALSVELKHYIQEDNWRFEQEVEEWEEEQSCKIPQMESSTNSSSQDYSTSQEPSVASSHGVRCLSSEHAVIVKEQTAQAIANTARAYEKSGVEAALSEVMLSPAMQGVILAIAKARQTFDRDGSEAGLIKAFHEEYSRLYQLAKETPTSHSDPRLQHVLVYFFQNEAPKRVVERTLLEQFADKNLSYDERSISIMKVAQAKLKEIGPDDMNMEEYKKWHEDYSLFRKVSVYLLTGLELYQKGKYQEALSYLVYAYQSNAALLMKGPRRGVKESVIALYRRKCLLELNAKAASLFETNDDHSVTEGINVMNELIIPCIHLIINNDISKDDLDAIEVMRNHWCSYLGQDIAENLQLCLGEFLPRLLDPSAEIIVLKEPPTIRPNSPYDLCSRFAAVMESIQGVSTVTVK
Procedure, shortened: as §1

Measured: log2 ratio of Biotin-Ahx-Ub-VS probe labelling

COCC[C@@H](NC(=O)CCl)c1ccccc1
inactive: USP19 -0.0952 | USP22 0.104 | USP24 -0.153 | USP25 -0.293 | USP28 -0.388
